Reference: paper PMC7862700, “An all-to-all approach to the identification of sequence-specific readers for epigenetic DNA modifications on cytosine”

Tests used:
Experiment in all cases: DAPPL (digital affinity profiling via proximity ligation, sequencing); 10 mM Tris-HCl pH 7.5, 50 mM NaCl, 1 mM DTT, 4% glycerol, room temperature, 30 min; GST-TFs on glutathione beads, 16-mer random dsDNA library, 0.1% formaldehyde crosslink after washing; high values mean tight binding
FLI1 = target: T1, FLI1 (Homo sapiens, UniProt Q01543 1-452); conditions: protein: recombinant; tags: N-terminal GST; dsDNA, one strand shown
T1 sequence: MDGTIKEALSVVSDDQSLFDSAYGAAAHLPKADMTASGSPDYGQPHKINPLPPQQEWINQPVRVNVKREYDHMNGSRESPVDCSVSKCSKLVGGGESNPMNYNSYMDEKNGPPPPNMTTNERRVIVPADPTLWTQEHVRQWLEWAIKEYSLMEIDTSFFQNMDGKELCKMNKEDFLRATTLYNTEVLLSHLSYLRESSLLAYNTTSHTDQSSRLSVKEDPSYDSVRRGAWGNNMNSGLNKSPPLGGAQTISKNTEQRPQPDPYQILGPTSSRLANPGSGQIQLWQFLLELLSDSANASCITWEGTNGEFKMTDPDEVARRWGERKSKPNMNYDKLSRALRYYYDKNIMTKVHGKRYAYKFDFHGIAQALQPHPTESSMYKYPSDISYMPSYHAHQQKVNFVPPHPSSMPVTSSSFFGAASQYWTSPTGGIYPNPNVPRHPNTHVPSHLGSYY
Outline: (§1)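 Beads coated with glutathione captured GST-fused human transcription factors that had been expressed in yeast, and the factors were then given DNA barcodes and pooled with a tag-only sample. The pools were incubated with 200 nmole of a random double-stranded 16-mer DNA library in Tris/NaCl/DTT/glycerol buffer for 30 min at room temperature, washed, crosslinked with 0.1% formaldehyde and proximity-ligated with BsaI/T4 ligase at 37 °C for 1 h. PCR amplification and Illumina NextSeq500 sequencing came last. Binding signal is each hexamer's read frequency for a factor divided by its frequency for the tag-only sample.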

ELK1 = target: T2, ELK1 (Homo sapiens, UniProt P19419 1-428); conditions: protein: recombinant; tags: N-terminal GST; dsDNA, one strand shown
T2 sequence: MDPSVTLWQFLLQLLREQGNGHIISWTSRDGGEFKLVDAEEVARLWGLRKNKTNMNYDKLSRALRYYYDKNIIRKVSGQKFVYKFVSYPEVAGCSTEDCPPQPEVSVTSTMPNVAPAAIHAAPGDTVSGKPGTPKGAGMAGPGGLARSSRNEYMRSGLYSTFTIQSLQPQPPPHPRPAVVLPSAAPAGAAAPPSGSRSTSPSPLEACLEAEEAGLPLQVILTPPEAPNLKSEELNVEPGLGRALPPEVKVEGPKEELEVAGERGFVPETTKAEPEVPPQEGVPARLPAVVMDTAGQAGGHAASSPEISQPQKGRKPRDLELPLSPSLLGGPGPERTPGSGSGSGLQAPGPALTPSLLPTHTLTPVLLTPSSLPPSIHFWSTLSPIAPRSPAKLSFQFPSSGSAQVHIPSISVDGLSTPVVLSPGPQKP
Outline: as §1

GABPA = target: T3, GABPA (Homo sapiens, UniProt Q06546 1-454); conditions: protein: recombinant; tags: N-terminal GST; dsDNA, one strand shown
T3 sequence: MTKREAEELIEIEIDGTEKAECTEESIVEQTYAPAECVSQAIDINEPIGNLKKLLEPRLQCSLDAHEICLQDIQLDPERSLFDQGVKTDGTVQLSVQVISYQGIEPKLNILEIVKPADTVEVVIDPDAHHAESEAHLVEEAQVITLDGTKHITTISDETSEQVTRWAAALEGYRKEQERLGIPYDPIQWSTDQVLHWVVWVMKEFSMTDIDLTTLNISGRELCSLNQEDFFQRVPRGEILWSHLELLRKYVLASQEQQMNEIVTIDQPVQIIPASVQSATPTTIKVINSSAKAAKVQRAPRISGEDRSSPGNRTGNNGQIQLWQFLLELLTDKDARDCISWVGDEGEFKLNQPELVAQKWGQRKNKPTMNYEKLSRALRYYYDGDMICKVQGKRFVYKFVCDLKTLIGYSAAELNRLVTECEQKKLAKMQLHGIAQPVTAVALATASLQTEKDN
Outline: as §1

ERG = target: T4, ERG (Homo sapiens, UniProt P11308 1-479); conditions: protein: recombinant; tags: N-terminal GST; dsDNA, one strand shown
T4 sequence: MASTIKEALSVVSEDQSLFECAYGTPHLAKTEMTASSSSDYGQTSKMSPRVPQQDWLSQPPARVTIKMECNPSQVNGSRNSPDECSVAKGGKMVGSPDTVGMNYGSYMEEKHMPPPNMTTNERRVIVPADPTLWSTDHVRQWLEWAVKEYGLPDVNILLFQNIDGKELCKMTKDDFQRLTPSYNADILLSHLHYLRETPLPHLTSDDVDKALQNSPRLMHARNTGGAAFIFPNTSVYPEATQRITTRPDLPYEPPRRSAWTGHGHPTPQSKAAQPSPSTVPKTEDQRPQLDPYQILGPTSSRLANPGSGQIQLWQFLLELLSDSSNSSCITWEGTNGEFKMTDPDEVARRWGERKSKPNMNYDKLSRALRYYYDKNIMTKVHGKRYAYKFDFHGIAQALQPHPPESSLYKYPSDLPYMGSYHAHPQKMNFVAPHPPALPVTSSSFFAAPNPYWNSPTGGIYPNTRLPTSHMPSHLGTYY
Outline: as §1

ELF1 = ELF1 (Homo sapiens, UniProt P32519 1-619); conditions: protein: recombinant; tags: N-terminal GST; dsDNA, one strand shown
Chain of ELF1 (P32519 whole entry): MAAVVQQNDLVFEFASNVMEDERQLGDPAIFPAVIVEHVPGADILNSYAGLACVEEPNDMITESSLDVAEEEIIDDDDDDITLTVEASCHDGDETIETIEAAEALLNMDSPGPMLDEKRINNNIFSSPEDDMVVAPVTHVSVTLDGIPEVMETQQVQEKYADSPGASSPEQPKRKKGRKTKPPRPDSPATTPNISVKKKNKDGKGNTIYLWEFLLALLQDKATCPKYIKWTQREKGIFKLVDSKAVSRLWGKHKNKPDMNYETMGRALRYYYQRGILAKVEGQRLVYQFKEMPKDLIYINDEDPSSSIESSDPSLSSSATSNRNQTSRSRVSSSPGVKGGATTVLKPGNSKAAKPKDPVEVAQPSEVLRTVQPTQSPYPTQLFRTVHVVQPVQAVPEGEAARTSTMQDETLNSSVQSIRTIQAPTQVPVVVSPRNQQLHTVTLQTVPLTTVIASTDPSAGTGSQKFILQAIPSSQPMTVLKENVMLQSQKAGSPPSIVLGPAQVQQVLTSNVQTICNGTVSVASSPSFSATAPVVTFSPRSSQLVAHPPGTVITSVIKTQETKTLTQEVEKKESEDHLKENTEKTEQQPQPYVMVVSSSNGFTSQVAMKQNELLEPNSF
Outline: as §1

EHF = target: T5, EHF (Homo sapiens, UniProt Q9NZC4 1-300); conditions: protein: recombinant; tags: N-terminal GST; dsDNA, one strand shown
T5 sequence: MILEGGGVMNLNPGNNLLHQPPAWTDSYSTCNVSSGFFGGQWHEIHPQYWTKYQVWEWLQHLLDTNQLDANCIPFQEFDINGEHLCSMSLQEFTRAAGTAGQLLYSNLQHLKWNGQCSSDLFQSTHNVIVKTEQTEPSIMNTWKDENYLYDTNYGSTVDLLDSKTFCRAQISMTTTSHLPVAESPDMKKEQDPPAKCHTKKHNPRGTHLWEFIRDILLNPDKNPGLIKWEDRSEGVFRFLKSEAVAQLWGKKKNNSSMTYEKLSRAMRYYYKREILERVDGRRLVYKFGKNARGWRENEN
Outline: as §1

SPI1 = SPI1 (Homo sapiens, UniProt P17947 1-270); conditions: protein: recombinant; tags: N-terminal GST; dsDNA, one strand shown
Outline: as §1

SPIB = SPIB (Homo sapiens, UniProt Q01892 1-262); conditions: protein: recombinant; tags: N-terminal GST; dsDNA, one strand shown
Chain of SPIB (Q01892 whole entry): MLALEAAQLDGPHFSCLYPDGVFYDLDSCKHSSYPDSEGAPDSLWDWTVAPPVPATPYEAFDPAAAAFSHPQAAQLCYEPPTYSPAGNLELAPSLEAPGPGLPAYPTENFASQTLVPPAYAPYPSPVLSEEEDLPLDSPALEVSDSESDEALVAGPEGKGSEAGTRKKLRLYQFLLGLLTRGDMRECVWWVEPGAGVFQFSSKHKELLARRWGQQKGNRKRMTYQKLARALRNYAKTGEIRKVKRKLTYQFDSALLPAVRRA
Outline: as §1

ELK3 = target: T6, ELK3 (Homo sapiens, UniProt P41970 1-407); conditions: protein: recombinant; tags: N-terminal GST; dsDNA, one strand shown
T6 sequence: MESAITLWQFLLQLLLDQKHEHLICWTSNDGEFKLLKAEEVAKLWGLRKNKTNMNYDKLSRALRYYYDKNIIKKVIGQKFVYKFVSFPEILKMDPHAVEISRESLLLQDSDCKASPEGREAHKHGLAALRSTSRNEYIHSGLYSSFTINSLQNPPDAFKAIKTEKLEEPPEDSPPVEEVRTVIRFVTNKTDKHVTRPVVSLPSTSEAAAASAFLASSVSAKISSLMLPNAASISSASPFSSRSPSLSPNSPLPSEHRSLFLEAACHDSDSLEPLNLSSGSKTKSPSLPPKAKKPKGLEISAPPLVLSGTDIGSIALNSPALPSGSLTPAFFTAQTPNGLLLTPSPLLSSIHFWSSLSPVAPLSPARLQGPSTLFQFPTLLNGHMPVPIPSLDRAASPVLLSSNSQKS
Outline: as §1

FEV = target: T7, FEV (Homo sapiens, UniProt Q99581 1-238); conditions: protein: recombinant; tags: N-terminal GST; dsDNA, one strand shown
T7 sequence: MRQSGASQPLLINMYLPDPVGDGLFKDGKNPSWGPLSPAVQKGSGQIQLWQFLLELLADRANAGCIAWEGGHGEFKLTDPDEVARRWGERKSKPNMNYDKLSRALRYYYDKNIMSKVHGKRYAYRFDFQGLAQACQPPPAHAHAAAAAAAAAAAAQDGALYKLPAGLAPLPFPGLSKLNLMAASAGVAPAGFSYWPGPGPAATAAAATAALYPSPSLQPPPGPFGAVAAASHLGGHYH
Outline: as §1

ETV5 = ETV5 (Homo sapiens, UniProt P41161 1-510); conditions: protein: recombinant; tags: N-terminal GST; dsDNA, one strand shown
Chain of ETV5 (P41161 whole entry): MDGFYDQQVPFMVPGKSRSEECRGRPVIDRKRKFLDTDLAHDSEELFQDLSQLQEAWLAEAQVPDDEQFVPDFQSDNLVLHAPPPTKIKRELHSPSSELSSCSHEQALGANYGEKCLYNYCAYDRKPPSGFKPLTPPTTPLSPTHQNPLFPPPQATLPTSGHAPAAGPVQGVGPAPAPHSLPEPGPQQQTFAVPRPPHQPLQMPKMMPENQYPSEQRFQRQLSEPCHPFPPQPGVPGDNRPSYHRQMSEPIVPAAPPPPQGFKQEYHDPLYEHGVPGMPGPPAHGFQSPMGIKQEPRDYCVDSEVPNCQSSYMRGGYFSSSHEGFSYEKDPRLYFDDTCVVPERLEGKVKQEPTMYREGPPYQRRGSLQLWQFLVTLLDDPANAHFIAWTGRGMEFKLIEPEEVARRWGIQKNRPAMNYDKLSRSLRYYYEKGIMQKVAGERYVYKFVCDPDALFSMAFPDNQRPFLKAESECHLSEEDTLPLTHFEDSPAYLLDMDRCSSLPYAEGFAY
Outline: as §1

HSF1 = HSF1 (Homo sapiens, UniProt Q00613 1-529); conditions: protein: recombinant; tags: N-terminal GST; chain copies: 3; dsDNA, one strand shown
Chain of HSF1 (Q00613 whole entry): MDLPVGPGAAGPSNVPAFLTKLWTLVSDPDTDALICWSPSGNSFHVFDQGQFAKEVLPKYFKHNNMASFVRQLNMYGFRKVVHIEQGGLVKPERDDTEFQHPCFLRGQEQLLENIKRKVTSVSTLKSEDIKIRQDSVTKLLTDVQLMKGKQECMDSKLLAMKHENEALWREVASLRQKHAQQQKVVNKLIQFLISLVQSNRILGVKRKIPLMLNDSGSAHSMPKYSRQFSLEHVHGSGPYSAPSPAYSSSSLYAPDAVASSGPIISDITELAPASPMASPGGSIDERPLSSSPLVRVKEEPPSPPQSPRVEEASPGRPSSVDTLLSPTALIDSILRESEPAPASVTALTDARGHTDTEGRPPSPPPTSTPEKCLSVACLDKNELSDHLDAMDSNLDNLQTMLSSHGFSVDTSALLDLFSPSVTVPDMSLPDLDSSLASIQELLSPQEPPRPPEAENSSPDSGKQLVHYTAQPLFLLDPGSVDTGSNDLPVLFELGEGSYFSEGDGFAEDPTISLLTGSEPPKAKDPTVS
Outline: as §1

SPIC = target: T8, SPIC (Homo sapiens, UniProt Q8N5J4 1-248); conditions: protein: recombinant; tags: N-terminal GST; dsDNA, one strand shown
T8 sequence: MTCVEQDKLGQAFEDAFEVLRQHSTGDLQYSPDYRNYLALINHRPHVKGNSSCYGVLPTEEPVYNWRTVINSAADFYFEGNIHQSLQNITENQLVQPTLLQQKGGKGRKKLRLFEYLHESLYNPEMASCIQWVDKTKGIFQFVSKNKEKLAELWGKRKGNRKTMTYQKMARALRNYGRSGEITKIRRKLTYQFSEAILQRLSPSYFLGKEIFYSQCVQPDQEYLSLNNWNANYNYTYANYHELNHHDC
Outline: as §1

ELF4 = ELF4 (Homo sapiens, UniProt Q99607 1-663); conditions: protein: recombinant; tags: N-terminal GST; dsDNA, one strand shown
Chain of ELF4 (Q99607 whole entry): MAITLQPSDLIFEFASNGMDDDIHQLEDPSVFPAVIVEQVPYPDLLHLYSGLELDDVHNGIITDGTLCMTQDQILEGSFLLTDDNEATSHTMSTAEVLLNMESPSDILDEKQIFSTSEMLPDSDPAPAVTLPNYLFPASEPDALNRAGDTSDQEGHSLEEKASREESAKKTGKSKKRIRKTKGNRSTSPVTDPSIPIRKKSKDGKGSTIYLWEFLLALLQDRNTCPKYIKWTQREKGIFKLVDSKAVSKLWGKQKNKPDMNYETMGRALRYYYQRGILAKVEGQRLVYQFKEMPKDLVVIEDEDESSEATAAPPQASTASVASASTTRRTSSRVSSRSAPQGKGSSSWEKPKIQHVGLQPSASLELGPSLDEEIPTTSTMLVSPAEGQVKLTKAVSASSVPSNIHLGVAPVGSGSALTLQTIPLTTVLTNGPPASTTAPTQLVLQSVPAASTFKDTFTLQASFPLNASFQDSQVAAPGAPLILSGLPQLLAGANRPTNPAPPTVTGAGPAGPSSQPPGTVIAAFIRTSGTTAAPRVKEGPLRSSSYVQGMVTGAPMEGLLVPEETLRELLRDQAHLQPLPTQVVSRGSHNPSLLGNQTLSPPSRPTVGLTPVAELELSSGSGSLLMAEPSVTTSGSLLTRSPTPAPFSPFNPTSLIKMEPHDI
Outline: as §1

ETV2 = target: T9, ETV2 (Homo sapiens, UniProt O00321 1-342); conditions: protein: recombinant; tags: N-terminal GST; dsDNA, one strand shown
T9 sequence: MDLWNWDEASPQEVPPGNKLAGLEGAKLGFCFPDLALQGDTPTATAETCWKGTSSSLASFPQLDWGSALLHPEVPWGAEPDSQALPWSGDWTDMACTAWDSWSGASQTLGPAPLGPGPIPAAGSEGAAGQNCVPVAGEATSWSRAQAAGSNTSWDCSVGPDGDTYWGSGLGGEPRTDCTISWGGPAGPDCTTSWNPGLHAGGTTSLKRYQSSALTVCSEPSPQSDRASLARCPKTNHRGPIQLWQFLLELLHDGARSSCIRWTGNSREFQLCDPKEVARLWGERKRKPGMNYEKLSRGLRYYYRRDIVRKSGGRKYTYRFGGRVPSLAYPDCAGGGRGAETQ
Outline: as §1

ELF3 = target: T10, ELF3 (Homo sapiens, UniProt P78545 1-371); conditions: protein: recombinant; tags: N-terminal GST; dsDNA, one strand shown
T10 sequence: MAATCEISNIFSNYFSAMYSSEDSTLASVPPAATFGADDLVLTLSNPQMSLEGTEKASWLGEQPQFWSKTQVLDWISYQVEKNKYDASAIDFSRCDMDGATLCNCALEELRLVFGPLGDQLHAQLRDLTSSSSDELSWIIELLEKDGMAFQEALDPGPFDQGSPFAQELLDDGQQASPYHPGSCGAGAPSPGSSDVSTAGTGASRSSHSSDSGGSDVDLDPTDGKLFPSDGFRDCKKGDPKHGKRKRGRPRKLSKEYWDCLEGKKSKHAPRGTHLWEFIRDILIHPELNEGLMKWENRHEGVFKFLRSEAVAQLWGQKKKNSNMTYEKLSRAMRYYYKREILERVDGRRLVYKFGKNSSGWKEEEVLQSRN
Outline: as §1

CRX = CRX (Homo sapiens, UniProt O43186 1-299); conditions: protein: recombinant; tags: N-terminal GST; dsDNA, one strand shown
Chain of CRX (O43186 whole entry): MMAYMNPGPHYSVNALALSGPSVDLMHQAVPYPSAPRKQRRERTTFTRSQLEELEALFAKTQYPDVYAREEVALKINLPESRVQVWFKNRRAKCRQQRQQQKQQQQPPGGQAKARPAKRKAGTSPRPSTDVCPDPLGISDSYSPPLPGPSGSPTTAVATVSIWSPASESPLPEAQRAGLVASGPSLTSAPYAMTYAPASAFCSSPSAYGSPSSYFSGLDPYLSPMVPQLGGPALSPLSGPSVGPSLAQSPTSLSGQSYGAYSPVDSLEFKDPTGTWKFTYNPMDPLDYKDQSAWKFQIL
Outline: as §1

ETV1 = ETV1 (Homo sapiens, UniProt P50549 1-477); conditions: protein: recombinant; tags: N-terminal GST; dsDNA, one strand shown
Chain of ETV1 (P50549 whole entry): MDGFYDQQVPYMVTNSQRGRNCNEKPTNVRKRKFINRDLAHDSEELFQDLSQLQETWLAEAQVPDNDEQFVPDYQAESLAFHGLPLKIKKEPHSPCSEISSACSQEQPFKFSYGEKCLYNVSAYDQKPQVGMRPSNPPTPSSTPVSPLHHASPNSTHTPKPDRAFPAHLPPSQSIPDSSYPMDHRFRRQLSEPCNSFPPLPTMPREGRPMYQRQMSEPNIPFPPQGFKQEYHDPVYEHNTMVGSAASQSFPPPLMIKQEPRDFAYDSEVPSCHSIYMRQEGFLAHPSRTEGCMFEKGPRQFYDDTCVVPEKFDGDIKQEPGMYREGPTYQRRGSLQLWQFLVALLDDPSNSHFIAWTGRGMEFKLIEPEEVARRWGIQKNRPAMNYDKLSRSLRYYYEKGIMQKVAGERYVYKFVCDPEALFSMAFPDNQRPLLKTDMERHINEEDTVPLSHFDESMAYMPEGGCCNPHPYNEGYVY
Outline: as §1

Sequence	binding signal (FLI1)	binding signal (ELK1)	binding signal (GABPA)	binding signal (ERG)	binding signal (ELF1)	binding signal (EHF)	binding signal (SPI1)	binding signal (SPIB)	binding signal (ELK3)	binding signal (FEV)	binding signal (ETV5)	binding signal (HSF1)	binding signal (SPIC)	binding signal (ELF4)	binding signal (ETV2)	binding signal (ELF3)	binding signal (CRX)	binding signal (ETV1)
CTTACG	1.16 fold enrichment (6-mer frequency, TF over GST control)	1.15 fold enrichment (6-mer frequency, TF over GST control)	1.11 fold enrichment (6-mer frequency, TF over GST control)	1.02 fold enrichment (6-mer frequency, TF over GST control)	1.1 fold enrichment (6-mer frequency, TF over GST control)	1.07 fold enrichment (6-mer frequency, TF over GST control)	1.09 fold enrichment (6-mer frequency, TF over GST control)	1.06 fold enrichment (6-mer frequency, TF over GST control)	1.07 fold enrichment (6-mer frequency, TF over GST control)	1.06 fold enrichment (6-mer frequency, TF over GST control)	1.12 fold enrichment (6-mer frequency, TF over GST control)	1.14 fold enrichment (6-mer frequency, TF over GST control)	1.02 fold enrichment (6-mer frequency, TF over GST control)	1.14 fold enrichment (6-mer frequency, TF over GST control)	1.1 fold enrichment (6-mer frequency, TF over GST control)	1.11 fold enrichment (6-mer frequency, TF over GST control)	1.5 fold enrichment (6-mer frequency, TF over GST control)	
AACGTC	1.07 fold enrichment (6-mer frequency, TF over GST control)	1.09 fold enrichment (6-mer frequency, TF over GST control)	1.1 fold enrichment (6-mer frequency, TF over GST control)	1.07 fold enrichment (6-mer frequency, TF over GST control)	1.05 fold enrichment (6-mer frequency, TF over GST control)	1.12 fold enrichment (6-mer frequency, TF over GST control)	1.02 fold enrichment (6-mer frequency, TF over GST control)	1.13 fold enrichment (6-mer frequency, TF over GST control)	1.24 fold enrichment (6-mer frequency, TF over GST control)	1.06 fold enrichment (6-mer frequency, TF over GST control)	1.04 fold enrichment (6-mer frequency, TF over GST control)	1.01 fold enrichment (6-mer frequency, TF over GST control)	1.13 fold enrichment (6-mer frequency, TF over GST control)	1.09 fold enrichment (6-mer frequency, TF over GST control)		1.13 fold enrichment (6-mer frequency, TF over GST control)		1.11 fold enrichment (6-mer frequency, TF over GST control)
CAAGAA	1.03 fold enrichment (6-mer frequency, TF over GST control)	1.11 fold enrichment (6-mer frequency, TF over GST control)	1.02 fold enrichment (6-mer frequency, TF over GST control)	1.11 fold enrichment (6-mer frequency, TF over GST control)	1.03 fold enrichment (6-mer frequency, TF over GST control)	1.04 fold enrichment (6-mer frequency, TF over GST control)	1.06 fold enrichment (6-mer frequency, TF over GST control)		1.06 fold enrichment (6-mer frequency, TF over GST control)		1.09 fold enrichment (6-mer frequency, TF over GST control)	1.51 fold enrichment (6-mer frequency, TF over GST control)	1.09 fold enrichment (6-mer frequency, TF over GST control)	1.06 fold enrichment (6-mer frequency, TF over GST control)		1.11 fold enrichment (6-mer frequency, TF over GST control)	1.08 fold enrichment (6-mer frequency, TF over GST control)	1.05 fold enrichment (6-mer frequency, TF over GST control)
